Reference: PubChem BioAssay AID493201 (National Center for Advancing Translational Sciences (NCATS), 2011)
Records with an inconclusive call do not appear. Activity calls are given as the source filed them. The call rests on the fitted dose curve; in most records, active means well fitted activation curve with a large enough effect; inconclusive means small, poorly fitted or top-dose-only effect; inactive means no such curve, though single readings can be large or run the other way.

Experiment: qHTS Assay for Identifying a Potential Treatment of Ataxia-Telangiectasia: Secondary assay (no NCS) hit validation;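 further: phosphorylated KAP1 signal as a proxy for ATM-like kinase activity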; on activation: 0% is about no effect
Conditions: A-T patient fibroblasts, AlphaLISA, no DNA damage added, 90 min; series mostly up to 76.9 µM; activation: at the top concentration
Outline: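 hTERT-immortalized A-T patient fibroblasts (F2112), 500 cells/well, exposed to compounds at up to 76.7 uM final without NCS at 37C. KAP-1 phosphorylation measured by AlphaLISA after lysis and 6 h detection at 25C.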
Potency means the concentration at half of the fitted maximal effect.

Row | SMILES | activation | Potency
1 | CCNC(=S)N(CCc1c(C)[nH]c2ccccc12)Cc1cccnc1 | 26.9% (inactive) | 
2 | CCOC(=O)CNS(=O)(=O)Cc1ccccc1 | 0% (inactive) | 
3 | COc1ccc(C(=O)CSc2nc3ncccc3[nH]2)cc1OC | -4.24% (inactive) | 
4 | CCC(=O)c1ccc2c(c1)OCCO2 | -1.74% (inactive) | 
5 | CSc1nc2ccccc2nc1N(C)S(=O)(=O)c1ccc(C)cc1 |  | 36.8 µM (active)
6 | CCOC(=O)c1[nH]c(COC(=O)c2ccccc2NC(=O)c2ccco2)c(C(=O)OCC)c1C | -1.08% (inactive) | 
7 | Cc1c(Cc2ccccc2)c(NCCCO)n2c(nc3ccccc32)c1C#N | 9.57% (inactive) | 
8 | O=C1/C(=C/c2ccc(N3CCOCC3)o2)SC(=Nc2ccccc2)N1CCc1c[nH]c2ccccc12 | 17.2% (inactive) | 
9 | COc1ccccc1Nc1nc(NCCCN(C)C)nc(N)c1[N+](=O)[O-] |  | 2.6 µM (active)
10 | O=C(CSc1nnc(CNC(=O)c2ccccc2)o1)NCCc1ccccc1 | 22.6% (inactive) | 
11 | CS(=O)(=O)c1ccc(-c2csc(-c3cccnc3)n2)cc1 | 6.96% (inactive) | 
12 | CC(=O)NNC(=O)CN1C(=O)/C(=C/c2ccccc2)SC1=S | 4.35% (inactive) | 
13 | CC(O)[C@H]1CNC(=O)C(=O)N1CC1(c2ccccc2)CC1 (stereo partly drawn) | -4.3% (inactive) | 
14 | COc1ccccc1NC(=O)C1CCCN(S(=O)(=O)c2ccc(-n3cnnn3)cc2)C1 (stereo not drawn) | -4.35% (inactive) | 
15 | Cc1ccc(C)c(-n2c(SCC(=O)NC(C(=O)O)C(C)C)nnc2-c2cccc(Cl)c2)c1 (stereo not drawn) |  | 46.3 µM (active)
16 | Cc1ccc(OC(=O)c2cc(C)nn2C(C)(C)C)cc1 | 6.96% (inactive) | 
17 | COc1ccc(Nc2cc3n(c(=O)n2)CCc2cc(OC)c(OC)cc2-3)cc1 | 4.35% (inactive) | 

Row | SMILES | activation | Potency
18 | NCC(=O)c1cccc2ccc[n+]([O-])c12 | 0% (inactive) | 
19 | CC1(C)CC2(CCO1)OC(=O)CC2C(=O)Nc1c(Cl)cccc1Cl (stereo not drawn) | -1.08% (inactive) | 
20 | COc1ccccc1N1CCN(C(=O)c2cc(=O)c3c(C)cc(C)cc3o2)CC1 | -2.54% (inactive) | 
21 | C/C=C\C=C/C(=O)Nc1cccc(C2=NOC3(C2)C[C@@H](C(N)=O)N(C(=O)COc2ccc(Cl)cc2)C3)c1 (stereo partly drawn) | -5.08% (inactive) | 
22 | COc1ccc2nc(C)cc(Nc3ccc(C(=O)O)cc3)c2c1 | 21.5% (inactive) | 
23 | S=c1[nH]nc(COc2ccccc2)n1/N=C/c1ccccc1Cl | -19.5% (inactive) | 
24 | O=c1c(-c2ccc(Cl)cc2)c[nH]n1-c1ccccc1 | -1.08% (inactive) | 
25 | CC12CCC(C(=O)NNc3ccc([N+](=O)[O-])cc3)(OC1=O)C2(C)C (stereo not drawn) | 34.4% (inactive) | 
26 | O=C(O)c1nccnc1C(=O)Nc1ccccc1-c1ccccc1 | 26.1% (inactive) | 
27 | O=C(c1ccc(F)cc1)c1ccc(N2CCCCC2)cc1 | -6.96% (inactive) | 
28 | C=CCSc1nc2ccccc2n1C(=O)/C=C/c1cc(OC)c(OC)c(OC)c1 | -3.48% (inactive) | 
29 | CCOC(=O)Cc1csc(NC(=O)CSc2nnc(C(C)C)n2C)n1 | 0% (inactive) | 
30 | CC(C)CNS(=O)(=O)c1cc(C(=O)O)c(Cl)cc1Cl | 10.4% (inactive) | 
31 | COCCCNC(=O)c1c[nH]c2ccc(S(=O)(=O)N(C)c3ccccc3C)cc2c1=O | -5.93% (inactive) | 
32 | CNC(=O)/C=C/c1cc(C(=O)c2ccc(Cl)cc2Cl)cn1C | 4.3% (inactive) | 
33 | COC(=O)c1cccc2c1-c1ccccc1/C2=N\NC(N)=O | 15.1% (inactive) | 
